Assay results taken from the supplement of paper PMC10127200.
Counter-ions that a name gives are not always drawn.

Key:
Assay in all cases: Euclidean distance of Cell Painting phenotypic profile (signed KS, 77 features) to DMSO centroid (dimensionless distance); 5 or 10 uM (library dependent); higher = stronger phenotypic change vs DMSO (phenoactivity)
Conditions in all cases: 48 h
786-O = tested on: 786-O
Outline: (§1)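 At 10 or 5 uM, as set by the library, and 0.1% DMSO final, compounds were applied for 48 h to five cancer lines and one healthy fibroblast line. Stained cells were imaged confocally at 20X in 9 fields per well, and Harmony extracted 77 features scored as signed Kolmogorov-Smirnov statistics against vehicle wells on the same plate. Profiles underwent plate-position correction, correlation weighting and replicate averaging at the top dose. Phenoactivity is the Euclidean distance from each such profile to the median vehicle profile.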

A549 = tested on: A549
Outline: as §1

DU145 = tested on: DU145
Outline: as §1

FB = tested on: FB
Outline: as §1

HEPG2 = tested on: HEPG2
Outline: as §1

OVCAR4 = tested on: OVCAR4
Outline: as §1

| SMILES | Euclidean distance (786-O) | Euclidean distance (A549) | Euclidean distance (DU145) | Euclidean distance (FB) | Euclidean distance (HEPG2) | Euclidean distance (OVCAR4) |
| --- | --- | --- | --- | --- | --- | --- |
| CCN1CCN(C(=O)N[C@@H](C(=O)N[C@@H]2C(=O)N3C(C(=O)O)=C(CSc4nnnn4C)CS[C@H]23)c2ccc(O)cc2)C(=O)C1=O [Cefoperazone] | 1.77 | 0.776 | 0.917 | 1.45 | 0.854 | 1.24 |
| CN1CCc2c(c3ccccc3n2Cc2ccc(C(=O)NO)cc2)C1 [Tubastatin A HCl] | 0.602 | 0.832 | 0.783 | 1.34 | 0.601 | 0.657 |
| CCCNc1nc(Nc2ccc(C#N)cc2)ncc1C#CCCCNC(=O)[C@H](C)N(C)C(=O)/C=C/CN(C)C | 6.39 | 4.68 | 5.29 | 5.42 | 5 | 5.67 |
| COc1cc2c(cc1OC)[C@@H]1Cc3ccc(OC)c(OC)c3CN1CC2 [Tetrahydropalmatine] | 0.584 | 0.856 | 0.447 | 0.696 | 0.585 | 0.757 |
| CC/C=C\C/C=C\C/C=C\C/C=C\C/C=C\C/C=C\CCC(=O)O [Docosahexaenoic Acid] | 1.08 | 0.581 | 0.837 | 1.06 | 0.766 | 1.1 |
| CNNCc1ccc(C(=O)NC(C)C)cc1 [Procarbazine HCl] | 1.36 | 0.988 | 1.23 | 1.25 | 0.885 | 0.933 |
| COc1ccc(CN2CCN(C(c3ccc(F)cc3)c3ccc(F)cc3)CC2)c(OC)c1OC [Lomerizine 2HCl] | 1.91 | 1.66 | 1.02 | 1.08 | 1.13 | 1.72 |
| CCN(CC)CCOC(=O)C1(C2CCCCC2)CCCCC1 [Dicyclomine HCl] | 1.23 | 1.1 | 1.39 | 1.16 | 1.04 | 1.43 |
| CC(C(=O)O)c1cccc(Oc2ccccc2)c1 (stereo not drawn) [Fenoprofen Calcium] | 0.95 | 0.634 | 0.599 | 0.997 | 1.16 | 1.97 |
| COc1cc2c(Oc3ccc4[nH]c(C)cc4c3F)ccnc2cc1OCC1(N)CC1 [Anlotinib (AL3818) dihydrochloride] | 3.26 | 3.7 | 2.73 | 3.46 | 3.11 | 3.17 |
| N[C@@H](Cc1cc(I)c(Oc2ccc(O)c(I)c2)c(I)c1)C(=O)O [Liothyronine Sodium] | 0.896 | 0.796 | 0.838 | 1.56 | 1.41 | 0.927 |
| C[C@H]1COC2=C1C(=O)C(=O)c1c2ccc2c1CCCC2(C)C [Cryptotanshinone] | 1.53 | 2.51 | 1.48 | 1.17 | 1.25 | 1.31 |
| CCc1cc2c(cc1CC)CC(NC[C@H](O)c1ccc(O)c3[nH]c(=O)ccc13)C2 [Indacaterol Maleate] | 0.915 | 0.63 | 1.14 | 1.67 | 0.818 | 1.02 |
| CC1(C)S[C@@H]2[C@H](NC(=O)Cc3ccccc3)C(=O)N2[C@H]1C(=O)O [Benzylpenicillin potassium] | 1.15 | 0.89 | 1.18 | 0.93 | 0.711 | 1.48 |
| OB1OCc2cc(F)ccc21 [Tavaborole (AN-2690)] | 0.735 | 0.76 | 0.961 | 1.16 | 0.354 | 0.974 |
| COc1cc2ncnc(Sc3nnc(C)s3)c2cc1OC | 1.26 | 1.44 | 0.977 | 1.09 | 2.45 | 1.9 |
| C=CC(=O)Nc1cccc(Oc2nc(Nc3ccc(N4CCN(C)CC4)cc3OC)ncc2Cl)c1 | 1.32 | 1.34 | 1.43 | 0.99 | 1.05 | 1.98 |
| O=C1c2c(O)cccc2Cc2cccc(O)c21 [Dithranol] | 2.26 | 0.754 | 1.2 | 2.24 | 0.979 | 2.04 |
| CCCCOc1ccc(CC(=O)NO)cc1 [Bufexamac] | 1.36 | 1.11 | 0.87 | 1.25 | 0.883 | 1.39 |
| CC1(C)C2CCC1(C)C(O)C2 (stereo not drawn) [Borneol] | 1.17 | 0.812 | 1.16 | 0.792 | 0.614 | 1.08 |
| O=C(O)C(=O)O.[NH-][C@@H]1CCCC[C@H]1[NH-].[Pt+2] [Oxaliplatin] | 3.37 | 3.26 | 1.5 | 2.95 | 3.19 | 3.47 |
| Cc1ccc(C(=O)Nc2cccc(C(F)(F)F)c2)cc1Nc1nc(-c2cccnc2)nc2c1cnn2C | 3.33 | 3.93 | 3.91 | 1.82 | 3.78 | 1.46 |
| C[S+]([O-])c1ccc(-c2nc(-c3ccc(F)cc3)c(-c3ccncc3)[nH]2)cc1 (stereo not drawn) | 1.84 | 0.978 | 1.1 | 1.03 | 2.4 | 1.33 |
